Source: PubChem (Johns Hopkins Ion Channel Center)
Rows were chosen to be rich in hits. Some 1.6% of all compounds tested hit in one or more screens of this group.
KCNQ2 pot – potentiators of rat KCNQ2 potassium channel; CHO-K1 KCNQ2, FluxOR thallium flux fluorescence; active compounds read high; Potassium voltage-gated channel subfamily KQT member 2 (Rattus norvegicus), O88943; B-score at 10 µM; 310,000 tested, 0.54% active;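 active = fluorescence ratio B-score at least 3 SD of library B-scores, with initial fluorescence B-score within 3 of them, cut at about 5.3 in these data; same plate scores as AID 2156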;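 also: B-score of peak minus minimum over baseline fluorescence ratio after K+ and Tl+ stimulus; positive B-score means potentiation of KCNQ2 with more thallium influx and brighter signal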
KCNQ2 block – rat KCNQ2 potassium channel inhibitors, primary screen, cell-based, CHO-K1, FluxOR thallium flux, B-score; Potassium voltage-gated channel subfamily KQT member 2 (Rattus norvegicus), O88943; 20 min; active compounds read low; B-score at 10 µM; 310,000 tested, 1.1% active; AID 2156, 2009;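 active = fluorescence ratio B-score at most minus 3 library SDs, with starting brightness B-score within 2 library SDs, cut at about -5.5 in these data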
Kir21 conf inh – mouse Kir2.1 channel blockers, retest, confirmation, cell-based, FluxOR thallium flux, duplicate. shares compounds with KCNQ2 pot. Tl flux remaining, % of negative control (active compounds read low), % at 10 µM. Kir2.1-expressing cells, FluxOR thallium flux fluorescence; active compounds read low. 2,300 tested, 41% active;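 active = Primary-screen hit whose thallium flux fell at least 3 control SD below untreated wells in both duplicates, with normal baseline fluorescence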
HEK293 Tl flux – alters thallium flux in parental HEK293 cells, Kir2.1 counter-screen; shares compounds with KCNQ2 pot; FluxOR thallium flux fluorescence; 0% = unstimulated blank wells; FluxOR signal as % of negative control (100 = no effect), % at 10 µM; 2,300 tested, 19% active;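 active = dye signal at least 3 control SD above or below untreated wells in both duplicates, raw fluorescence within 3, either direction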;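 also: percent is based on the flux ratio of peak minus minimum fluorescence over baseline F0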
CHO-K1 ctr – nonspecific thallium flux increase in parental CHO-K1, confirmation, counter-screen for KCNQ2 potentiator project, cell-based, FluxOR thallium flux, duplicate; shares compounds with KCNQ2 pot; parental CHO-K1 cells, FluxOR thallium flux fluorescence; zero = vehicle mean+3SD, 100% = vehicle-minus-blank window; activity increase over 3SD of controls, % at 10 µM; 1,200 tested, 43% active; AID 2282, 2010;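 active = signal rise of at least 3 SD above the untreated control mean, in both duplicate wells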;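 also: counter screen of KCNQ2 potentiator hits so any rise reflects channel-independent effects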
KCNQ1 sel pot – human KCNQ1 channel potentiation off-target, confirmation, selectivity assay for KCNQ2 potentiator project, cell-based, CHO, FluxOR thallium flux; AID 2283, 2010; 1,200 tested, 28% active; CHO KCNQ1 stable, FluxOR thallium flux fluorescence; beyond 3SD, as % of vehicle-control signal; shares compounds with KCNQ2 pot; activation over 3SD threshold, % at 10 µM;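 active = fluorescence ratio rise of at least 3 SD of vehicle wells above their mean, in both replicate wells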
KCNQ2 pot conf – rat KCNQ2 channel potentiators, confirmation, cell-based, CHO, FluxOR thallium flux, duplicate. shares compounds with KCNQ2 pot. CHO-KCNQ2 cells, FluxOR thallium flux fluorescence. potentiation, less the hit threshold, % at 10 µM. 1,200 tested, 68% active;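 active = fluorescence ratio rising 3 SD or more over the vehicle control mean in both replicates, plus primary screen hit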;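 also: peak minus minimum thallium fluorescence divided by baseline after K/Tl stimulus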
Kir2-1 sel – mouse Kir2.1 channel activation off-target, confirmation, selectivity assay for KCNQ2 potentiator project, cell-based, HEK293, FluxOR thallium flux; shares compounds with KCNQ2 pot; 1,200 tested, 2% active; AID 2345, 2010; activity over 3SD threshold, % at 10 µM; HEK293 Kir2.1, FluxOR thallium flux fluorescence;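 active = fluorescence ratio rise of at least 3 SD above the vehicle-control mean, seen in both replicates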
KCNQ2 W236L MoA – potentiators of retigabine-insensitive KCNQ2 W236L, mechanism study for KCNQ2 potentiator project, cell-based, rat KCNQ2 W236L, CHO, automated patch clamp | shares compounds with KCNQ2 pot | automated patch clamp current | current increase over 3SD of negative controls (%), active compounds read high, % at 25 µM | 940 tested, 10% active;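 active = current increase at least 3 SD of the untreated controls above them in both duplicate recordings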
Hits are given with their value; . = inactive; / = no result shown.

SMILES	KCNQ2 pot	KCNQ2 block	Kir21 conf inh	HEK293 Tl flux	others
O=C(CCNS(=O)(=O)c1ccccc1)N1CCC(Cc2ccccc2)CC1	10	.	.	.	CHO-K1 ctr=14;KCNQ1 sel pot=88;KCNQ2 pot conf=8.7;Kir2-1 sel=.;KCNQ2 W236L MoA=.
COc1ccc(CNCc2c(O)c(Cl)cc3c(C)c(C)c(=O)oc23)c(OC)c1	.	.	/	/
CN1CCc2c(sc(NC(=O)c3ccc4ccccc4c3)c2C(N)=O)C1	/	.	/	/
O=C(NCCN1C(=O)S/C(=C\c2ccccc2)C1=O)C1CCN(S(=O)(=O)c2cccs2)CC1	.	.	/	/
Cn1nc(C(=O)NNC(=O)CCc2ccccc2Cl)c2ccccc2c1=O	.	.	/	/
O=C(Nc1cccc2ncccc12)C12CC3CC(CC(C3)C1)C2	.	.	/	/
CCOc1cc(/C=C2/C(=O)ON=C2C)cc(Br)c1O	.	.	/	/
CC1=NN(C(=O)c2ccccc2Cl)C(O)(c2cccnc2)C1 (stereo not given)	.	.	/	/
Cc1cccc(/C=N\NC(=O)c2ccc(Cl)cc2)c1O	.	.	/	/
COc1ccccc1OCCNS(=O)(=O)c1ccc2oc3ccccc3c2c1	/	.	/	/
OCCNc1ncnc2c1c(-c1ccccc1)c(-c1ccccc1)n2Cc1ccco1	/	.	/	/
COc1ccc(-c2cc(C(=O)N3CCCCC3)c3ccccc3n2)cc1	/	.	/	/
COCCOC(=O)c1c(C)oc2ccc(O)c(CN3CCC(C)CC3)c12	.	.	/	/
CCCc1cc(C(=O)NC2CCCCC2)no1	.	.	/	/
C=CCOc1ccc(C2/C(=C(\O)c3ccc4c(c3)OCCO4)C(=O)C(=O)N2CCCN2CCOCC2)cc1 (stereo not given)	.	.	/	/
Cc1ccc(NC(=S)NCCc2c[nH]c3ccccc23)c(C)c1	/	.	76%	.
Cn1nc2c3ccccc3n(Cc3ccc(F)cc3)c2nc1=S	.	.	/	/
CCc1ccc(/C=N/NC(=O)Cc2cccn2C)cc1	.	.	/	/
O=C(Nc1nncs1)C1CCCC1	.	.	/	/
CCCCCCCCCCOC(=O)Cn1c(COc2cccc(C)c2)[n+](C)c2ccccc21	.	.	.	.
CCOc1ccc(S(=O)(=O)Nc2cccc(C(=O)NCC(C)(C)N3CCOCC3)c2)cc1	.	.	/	/
O=C(c1ccc(C#CC2(O)CCCCC2)cc1)N1CCN(C(c2ccccc2)c2ccccc2)CC1	/	.	/	/
O=C(C1CCN(S(=O)(=O)c2cccc3cccnc23)CC1)N1CCN(c2ccc(Cl)cc2)CC1	/	.	/	/
CCn1c(=S)[nH]c2scc(-c3cccs3)c2c1=O	18	.	.	508%	CHO-K1 ctr=3.7;KCNQ1 sel pot=.;KCNQ2 pot conf=94;Kir2-1 sel=1.6;KCNQ2 W236L MoA=.
CC1CCCCN1C(=O)Nc1ccccc1Cl (stereo not given)	/	.	/	/
CN(C)CCNc1nc(-c2ccco2)c2c(c1C#N)CC(C)(C)OC2	/	.	/	/
CN1CCC(=C(c2ccccc2)c2ccc(Br)cc2)CC1	/	.	38%	.
